PubChem BioAssay (NCI)
Several values for one entry are separate records, joined by “and”; a condition that tells them apart may be missing. Equal entries are not always repeated. The panel holds about 79,000 compounds, 15% with a hit somewhere; the sample as a whole holds those more often. Activity calls are given as the source filed them. Rule as the data show it: active = growth inhibition above about 70%; inactive = the rest.

Columns and labels:
[1] = NCI Yeast Anticancer Drug Screen. Data for the rad50 strain (AID 155);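 also: 0% = growth of vehicle-only cultures of the same strain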; settings: S. cerevisiae rad50 strain growth inhibition; at 50.0 µM; stronger effect = higher value
Summary of the method: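 Readout: growth inhibition relative to vehicle-treated cultures. Compound exposure was carried out in a genetically defined yeast strain deficient in DNA damage repair.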

[2] = NCI Yeast Anticancer Drug Screen. Data for the mec2-1 strain (AID 157); settings: S. cerevisiae mec2-1 strain, at 50.0 µM, stronger effect = higher value
Summary of the method: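 Mutant yeast (mec2-1) grown with compound; growth inhibition relative to vehicle control reported.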

[3] = NCI Yeast Anticancer Drug Screen. Data for the sgs1 mgt1 strain (AID 161);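 also: 0% = growth of cultures given vehicle only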; settings: S. cerevisiae sgs1 mgt1 strain, at 50.0 µM, stronger effect = higher value
Summary of the method: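 Growth of a repair-deficient yeast mutant was monitored after compound treatment and expressed as inhibition relative to vehicle-treated cultures.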

[4] = NCI Yeast Anticancer Drug Screen. Data for the cln2 rad14 strain (AID 165);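 also: 0% = growth equal to vehicle treated cultures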; settings: S. cerevisiae cln2 rad14 strain, at 50.0 µM, stronger effect = higher value
Summary of the method: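 Readout is yeast growth inhibition versus vehicle-treated controls, using a strain with cln2 and rad14 alterations exposed to compound.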

[5] = NCI Yeast Anticancer Drug Screen. Data for the bub3 strain (AID 167); settings: S. cerevisiae bub3 mutant strain, at 50.0 µM, stronger effect = higher value
Summary of the method: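 Readout: yeast growth inhibition, expressed relative to vehicle-only wells. The test organism is a mutant strain from a panel with lesions in DNA repair or checkpoint genes.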

[6] = NCI Yeast Anticancer Drug Screen. Data for the mlh1 rad18 strain (AID 175); settings: S. cerevisiae mlh1 rad18 strain growth inhibition; at 50.0 µM; stronger effect = higher value
Summary of the method: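 Genetically defined yeast (DNA repair-deficient) exposed to compounds; growth inhibition determined relative to vehicle.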

Measured: growth inhibition

COc1ccc2nc3cc(Cl)ccc3c(NCCCSCCCl)c2n1
active: [1] 95.4% | [2] 80% | [3] 94.3% | [4] 78.4% | [5] 71.3% | [6] 92.2%

CC1OP(=S)(N2C(=O)c3ccccc3C2=O)OC2CCCCC12 (stereo unspecified)
inactive: [1] 11.8% | [2] 15.6% | [3] 4.4% | [4] -26.4% | [5] 10.2% | [6] -5.9%

CC(=O)CC(C)=O.CC(=O)CC(C)=O.CC(=O)CC(C)=O.[Co]
inactive: [1] -27.8% and 13.9% | [2] -50.8% and -4.9% | [3] -4.85% and 26.6% | [4] -20.4% and -16.4% | [5] -45% and 23.6% | [6] -10.2% and 21.3%

COc1cc2c[n+](C)c3c4cc5c(cc4ccc3c2cc1OC)OCO5
inactive: [1] -11.7% | [2] -37.5% | [3] -28.1% | [4] -5.75% | [5] -26.3% | [6] -33.6%

N#CC1(c2ccccc2)CCCC1
inactive: [1] 5.7% | [2] 8.25% | [3] -4.7% | [4] 11.6% | [5] -4.05% | [6] 2.2%

Cc1cc2[nH]c3c(C#N)c(OC(=O)N(C)C)c(C)c(=O)n3c2cc1C
inactive: [1] 37.3% | [2] 22.3% | [3] 31.6% | [4] 17.1% | [5] 27.9% | [6] 39%

CC(=O)OCC12CCC(C)=CC1OC1C(N(C)C)C(O)C2(C)C12CO2 (stereo unspecified)
inactive: [1] 33.1% | [2] 49.6% | [3] 16.5% | [4] 39.1% | [5] 18.4% | [6] -16.9%

[Cl][Hg][c]1cccc(I)c1N=Nc1ccccc1
inactive: [2] 21.3% | [3] 66.2% | [4] 4.9% | [5] 2.25% | [6] 69.8%
active: [1] 81.9%

COc1ccc(C=C2C(=O)N(C)C(=O)N(C)C2=O)cc1
inactive: [1] 4.8% | [2] 2.1% | [3] -13.2% | [4] 22.3% | [5] 28% | [6] 36.5%

COC1=CC23CCCN2CCc2cc4c(cc2C3C1O)OCO4 (stereo unspecified)
inactive: [1] -6.9% and 0.4% and -9.15% | [2] -23.4% and -25.8% and -28.7% | [3] 16.3% and 17.1% and 15.6% | [4] 4% and 8.1% and 2.4% | [5] -12.8% and -5.35% and -6.25% | [6] -3.85% and -1.8% and -36%

CC1(C)SC2C(NC(=O)Cc3ccccc3)C(=O)N2C1C(=O)O (stereo unspecified) (tested in a mixture with another compound)
inactive: [1] 2.2% | [2] 0.85% | [3] 13.5% | [4] -2.3% | [5] -12.3% | [6] -11.7%

CC(=O)OC1CCC2C3CCC4CC5(CCC4(C)C3CCC12C)CO5 (stereo unspecified)
inactive: [1] -2.45% | [2] -10.7% | [3] -26.2% | [4] 1.2% | [5] 1.75% | [6] 1.2%

CS(=O)(=O)OCCN(CCCl)c1cc(C(N)=O)c([N+](=O)[O-])cc1[N+](=O)[O-]
inactive: [1] -6.8% | [2] -5.5% | [3] 5.45% | [4] -16.4% | [5] -11.4% | [6] -1.65%

[N-]=[N+]=NC1=C(N=[N+]=[N-])c2cccc3cccc(c23)C1=O
active: [6] 81.9%
inactive: [1] 46.3% | [2] 29.1% | [3] 55.3% | [4] 55.6% | [5] 21.1%

OC1C2CCCCN2C[C@@H](O)[C@H]1O (stereo partly specified)
inactive: [1] 16.3% | [2] 11.9% | [3] 22.1% | [4] 22.6% | [5] 12% | [6] -34%

CCCC(Br)C(=O)OCC (stereo unspecified)
inactive: [1] 13.6% | [2] 4.35% | [3] -8.1% | [4] 0.15% | [5] 0.25% | [6] 9.1%

CC[C@H]1CN2CCc3c([nH]c4ccccc34)[C@@H]2C[C@@H]1/C(=C\OC)C(=O)OC
inactive: [1] 8.45% | [2] 3.8% | [3] 18.6% | [4] 9.35% | [5] 21.6% | [6] 0.65%

C[CH2][Pb]([CH2]C)([CH2]C)[O]C(=O)c1ccccc1
inactive: [1] -0.3% | [2] 1.6% | [3] 10.2% | [4] -3.35% | [5] 1.35% | [6] 5.35%

Nc1ccncc1
inactive: [1] 4.35% | [2] -5.45% | [3] 10% | [4] 10.9% | [5] -2.55% | [6] 4.45%

O=[N+]([O-])O.[Sm]
inactive: [1] 12.3% | [2] 3.95% | [3] 26.8% | [4] 17.1% | [5] 15.7% | [6] -18.4%

CC(=O)Oc1cccc2c1C(=O)C(C(=O)C=O)C1C(C=O)OC(C)(C)OC21C (stereo unspecified)
inactive: [1] 29.6% | [2] 0.1% | [3] 33.6% | [4] 14.8% | [5] 16.8% | [6] 12.1%

Cc1cc(-c2ccccc2)cc(C)[n+]1CC[n+]1c(C)cc(-c2ccccc2)cc1C
inactive: [1] -14.9% | [2] -10.7% | [3] -5.85% | [4] -47.7% | [5] 3.4% | [6] -19.4%

CC(=O)O.CC(=O)O.[Co+2].[NH-]C(CCC(N)=O)C(=O)O.[NH-]C(CCC(N)=O)C(=O)O (stereo unspecified)
inactive: [1] 15.2% | [2] 13.4% | [3] 34.2% | [4] -4% | [5] 22.3% | [6] 19.9%

CNC(=O)C(CC(C)[N+](C)(C)C)(c1ccccc1)c1ccccc1 (stereo unspecified)
inactive: [1] 14.2% | [2] 8.4% | [3] 14.5% | [4] 17.9% | [5] 4.85% | [6] 11.4%

O=[N+]([O-])O.[Ce]
inactive: [1] 13.3% | [2] 3.35% | [3] 17.9% | [4] 5.8% | [5] 24.6% | [6] 4.15%

CC1(C)OC2(C)CCC1C(O)C2N1CCCCC1 (stereo unspecified)
inactive: [1] -29.6% | [2] -4.15% | [3] -13.4% | [4] 0.75% | [5] -1% | [6] -8.6%

Cc1ccc(S(=O)(=O)F)cc1
inactive: [1] 10.4% | [2] -8.7% | [3] 2.1% | [4] -14.7% | [5] -1.3% | [6] 9.5%

CCCC[As](=O)(O)C(C)C
inactive: [1] 5% | [2] 9.25% | [3] 2.5% | [4] 16% | [5] 6.95% | [6] 14.1%

c1ccc2c(c1)CN1Cc3ccccc3C2C1
inactive: [1] 6.6% | [2] -12.3% | [3] -13.5% | [4] -13.7% | [5] 2.65% | [6] -6.35%

CNC(=O)Oc1cccc(N=CN(C)C)c1
inactive: [1] 7.65% | [2] 1.05% | [3] 0% | [4] 9.9% | [5] -20.4% | [6] 16.7%

O=C(NP(=O)(N1CC1)N1CC1)c1cc(I)ccc1I
inactive: [1] -2.1% | [2] -1.7% | [3] 1.25% | [4] -27.7% | [5] 12.9% | [6] -14.3%

CCC12C=CCN3CCC4(c5ccc(OC)cc5N(C)C4C(O)(C(=O)OC)C1OC(C)=O)C32 (stereo unspecified) (tested in a mixture with another compound)
inactive: [1] 5.3% and 8.35% | [2] 5.4% and 17.2% | [3] -5.85% and 11.3% | [4] -10.7% and 2.25% | [5] -3.15% and 0.7% | [6] 25.4% and 22.1%

COc1ccccc1CC(C)N (stereo unspecified)
inactive: [1] 1.35% | [2] -5.6% | [3] 8.3% | [4] 16% | [5] 16.1% | [6] 16.3%

CC(C)CCCC(C)CO[P+](=O)OCC(C)CCCC(C)C (stereo unspecified)
inactive: [1] 31.9% | [2] 7.4% | [3] 18.5% | [4] 20.4% | [5] 5.8% | [6] 1.25%

CCN(CC)P1(=O)OP(=O)(N(CC)CC)OP(=O)(N(CC)CC)O1 (stereo unspecified)
inactive: [1] -0.5% | [2] 7% | [3] 11.8% | [4] 14.3% | [5] -9.7% | [6] -11.6%

CNC(C)C(O)c1ccccc1 (stereo unspecified)
inactive: [1] 15.3% and 4.1% | [2] -14.3% and -2.1% | [3] 7.45% and -21.6% | [4] 14.9% and 10.5% | [5] 10% and -5.85% | [6] 13.3% and 8.9%
